This is a sample that favours compounds with a hit; in the whole collection about 8.3% have one here.
HCV inhibitor: blocks hepatitis C virus | Huh7.5.1 HCVcc-Cre infection, luciferase reporter, 44 h | Potency, µM (highest dose often 41.8 µM), usual class: inhibitors | 3.4% of 340,000 active | AID 651820
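1,000 cells/well; 4 h culture; + compound; + HCVcc-Cre (~0.5 moi); 44 h; luciferase substrate, RT 15 min; read 15 sec.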
HCMV antiviral: blocks human cytomegalovirus replication; HFF cells, HCMV-luciferase reporter, 72 h; hits give low values; activity change, negative = inhibition, % at 57.5 µM; 4.5% of 410,000 active; in the data active = activity change below about -60%; inconclusive = no clear call, values can overlap the other calls; inactive = above about -39%
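HFF cells seeded 16 h at 37C, treated with compounds, infected with luciferase-reporter HCMV at MOI 1 PFU/cell; luciferase read at 72 h post infection, normalized to buffer-only and Salinomycin controls.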
FMDV antiviral: blocks foot and mouth disease virus | FMDV antiviral cell-based qHTS | AID 1159524 | Potency, µM (series often up to 57.9 µM), hits mostly inhibitors | 1.2% of 410,000 active; calls by dose curve; tested in HEK293T cells; note: read-out not given here; nearly all actives have a fitted effect of over 45% in size
MARV entry inh: blocks Marburg virus binding to or entry into cells. Potency, µM (highest dose often 37.8 µM), hits mostly inhibitors. Marburg virus pseudotyped entry inhibition, cell reporter. 1.8% of 300,000 active; calls by dose curve; tested in HEK293 cells
Giardia FBPA inh: blocks Giardia fructose-bisphosphate aldolase activity. A8B2U2. purified Giardia FBPA. Potency, µM (series often up to 59.6 µM), most hits filed as inhibitors. 0.71% of 290,000 active. AID 2451; note: nearly all actives have a fitted effect of over 55% in size
Target sequence (A8B2U2 whole entry, looked up): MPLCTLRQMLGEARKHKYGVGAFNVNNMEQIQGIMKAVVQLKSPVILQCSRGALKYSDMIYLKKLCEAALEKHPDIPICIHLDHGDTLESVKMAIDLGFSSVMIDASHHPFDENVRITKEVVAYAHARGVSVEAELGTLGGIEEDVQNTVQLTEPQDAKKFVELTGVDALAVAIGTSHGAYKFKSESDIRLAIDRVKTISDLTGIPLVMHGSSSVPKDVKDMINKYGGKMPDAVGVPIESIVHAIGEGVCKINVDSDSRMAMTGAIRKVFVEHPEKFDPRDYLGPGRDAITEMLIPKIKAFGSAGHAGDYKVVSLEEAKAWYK
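Giardia FBPA (40 nM reagent) was preincubated 10 min at RT with compound (up to 57.5 uM final), then substrate plus GAPDH/TPI/NAD/arsenate coupling system with diaphorase/resazurin was added; resorufin fluorescence (525/598 nm) was read after 20 min.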
LASV entry inh: Lassa virus entry inhibition; 1.2% of 300,000 active; AID 540256; Lassa virus pseudotype entry inhibition, cell reporter; Potency, µM (series often up to 37.9 µM), actives largely listed as inhibitors; calls by dose curve; tested in HEK293 cells; note: nearly all actives have a fitted effect of over 50% in size
Numbers stand for hits; n = inactive; u = inconclusive; x = no result given; [ ] = remark or other dose. Unless noted, calls come from the whole dose curve; as a rule, active = well fitted curve in the direction sought with a large enough effect; inconclusive = small, poorly fitted or top-dose-only effect, or another doubt; inactive = no such curve, though single readings can be large; an effect the other way counts as inactive or inconclusive.

SMILES	HCV inhibitor	HCMV antiviral	FMDV antiviral	MARV entry inh	Giardia FBPA inh	LASV entry inh
Cc1cc2oc(=O)cc(CSc3nnc(-c4cccs4)o3)c2cc1C(C)C	10µM	n	u	u	n	u
Fc1ccc(NCc2ccccc2-c2nnc(-c3ccccc3Cl)o2)cc1Cl	x	n	n	u	x	n
COc1ccccc1OCC(=O)Nc1cccc(-c2nnc(-c3ccco3)o2)c1	u	n	n	6.3µM	n	u
COCOc1c2c(c(OCOC)c3c(OCOC)cccc13)/C(=N/NS(C)(=O)=O)C1=C2CCCC1	x	x	x	n	n	x
c1ccc(CCNc2ncnc3ccccc23)cc1	1.1µM	-89	n	x	n	x
O=C(O)c1cccc(N/N=C/c2cccnc2)c1	n	n	12.6µM	u	n	u
CCNC(=O)C1CCCN(C(=O)c2cc(F)cc(F)c2)CC1 (centres undefined)	x	-93	n	x	x	x
CC(C)(C)c1ccc(C2NC(=O)c3n[nH]c(-c4cccs4)c32)cc1 (centres undefined)	x	-91.5	n	u	x	n
Cc1ccc(S(=O)(=O)Nc2c(C)cc([N+](=O)[O-])cc2C)cc1	n	n	u	n	x	n
COc1cccc2c1[C@H](C=Cc1ccccc1)[C@@H]([C@H](O)COC(C)=O)OC2	x	x	x	n	x	x
Cc1cc(C)cc(OCCn2ccnc2)c1	6.31µM	n	n	x	n	x
COc1ccccc1N1CCN(c2nc3ccc(C)cc3n3nnnc23)CC1	x	n	n	x	x	n
O=C(O)c1cccc(N/N=C/c2ccc(-c3ccccc3)cc2)c1	n	n	14.1µM	u	n	8.91µM
COc1ccc(OC)c(C2=Nn3c(nnc3-c3ccccc3O)SC2)c1	x	x	x	x	n	x
CN(C)c1ccc(C=Cc2nccc3ccccc23)cc1	x	n	n	x	x	x
Cc1nn(C)c(C)c1N1C(=O)c2cccc3c(N)ccc(c23)C1=O	n	n	n	n	n	n
CCN(Cc1ccncc1)C(=O)C1CCN(S(=O)(=O)c2cccs2)CC1	n	-106.7	n	n	n	u
Cc1nc([N+](=O)[O-])c(Br)n1CC(=O)c1cccc([N+](=O)[O-])c1	n	n	32µM	u	n	n
C/C(=N\NC(=O)c1n[nH]c2c1CCC2)c1cccs1	n	-91	n	n	n	n
C=CCCN(Cc1ccc(OC)cc1)S(=O)(=O)c1ccccc1Br	x	x	x	x	n	x
COc1ccc(Cl)cc1NC(=O)Nc1cccc([N+](=O)[O-])c1C	15.8µM	n	n	u	n	u
Cc1cccc(NC(=O)c2ccccc2O)c1C	n	-86	x	n	n	n
CCOc1cc(-c2nnc(SCC(=O)NCc3ccccc3)nc2-c2ccc(OC)c(OCC)c2)ccc1OC	x	-74.5	n	x	x	u
COCCN(C(=S)Nc1ccc(OC)cc1)C1CCN(C(C)C)CC1	n	n	n	n	n	n
O=C(c1ccco1)N1CCC2(CCN(Cc3ccccc3)CC2)CC1	x	x	n	x	n	x
SMILES	HCV inhibitor	HCMV antiviral	FMDV antiviral	MARV entry inh	Giardia FBPA inh	LASV entry inh
O=C(Nc1ccc(Cl)cc1)C1CCCCN1S(=O)(=O)c1ccccc1 (centres undefined)	u	-101	u	u	x	n
Cc1cccc(N2C(=O)C(CC(=O)Nc3ccc(F)cc3)N(C3CCCC3)C2=O)c1 (centres undefined)	x	n	n	x	x	n
COc1ccc(-c2nc3cc(C(C)C)ccc3o2)cc1NC(=O)c1ccc(C)c(Cl)c1	x	n	n	u	x	n
CCn1c(=O)c2sccc2n2c(CCC(=O)Nc3ccc(F)cc3)nnc12	x	n	n	n	x	n
CCN1CCN(c2cc(C)c3cc(NC(=S)N4CCCC(C)C4)ccc3n2)CC1 (centres undefined)	u	-71.2	n	7.94µM	n	u
COc1cccc(Oc2cn[nH]c2-c2ccc(OC)cc2O)c1	11µM	n	n	u	n	u
CC1CCc2onc(C(=O)N3CCN(c4cccc(Cl)c4)CC3)c2C1 (centres undefined)	x	-60	n	x	x	u
CC(C)C(c1nnnn1Cc1ccccc1)N1C(=O)C(=O)c2ccccc21 (centres undefined)	x	n	x	x	x	x
COc1ccc(Cn2c(SCc3cc(C)ccc3C)nc3cc(OC)c(OC)cc3c2=N)cc1	2.82µM	n	u	4.61µM	n	6.51µM
Cn1c(=N)n(CC(O)c2ccco2)c2ccccc21 (centres undefined)	n	n	n	n	n	n
COc1ccc(CNc2nc3ccccc3s2)cc1OC	11µM	n	n	u	n	n
C=CCOC(=O)N[C@H](c1cccc(OC)c1)[C@H](C)C=CCC(=O)OC	x	x	x	n	x	u
COc1cccc2sc(Nc3nnc(-c4cccs4)o3)nc12	u	-86	n	u	u	u
CC(C)(C)NC(=O)CN1C(=O)NC(c2ccccc2)(c2ccccc2)C1=O	n	-81	n	n	n	n
COc1cc(Nc2nn(-c3ccc(OC(F)(F)F)cc3)nc2C(C)=O)cc(OC)c1	x	n	n	n	x	n
Cc1ccc(C)c(N2CCN(Cc3csc(C)c3)CC2)c1	x	n	n	x	x	n
Cc1ccccc1Cn1cc(NC(=O)c2cc3nc(-c4ccco4)cc(C(F)(F)F)n3n2)cn1	10µM	n	u	n	n	n
CC1OC(OC2C(O)CC(OC3C(O)CC(OC4CCC5(C)C(CCC6C5CCC5(C)C(C7=CC(=O)OC7)C(O)CC65O)C4)OC3C)OC2C)CC(O)C1O (centres undefined)	u	-97	u	u	x	0.32µM
CCOc1ccc(NC(=O)CSc2nc3c(oc4ccccc43)c(=O)n2-c2ccccc2C)cc1	x	-81.7	n	u	x	x
CC(C(O)c1ccc(O)cc1)N1CCC(Cc2ccccc2)CC1 (centres undefined)	u	u	u	20.6µM	n	23.1µM
Cc1ccc2[nH]c(=O)c(CN(CC3CCCO3)S(=O)(=O)c3c(C)ccc4nsnc34)cc2c1 (centres undefined)	n	n	u	u	n	u
O=C(NC1CCCCCC1)c1ccc(CS(=O)(=O)Cc2ccccc2F)o1	n	u	n	x	x	x
CCN(c1ccccc1)S(=O)(=O)c1ccc(OC)c(NC(=O)Cc2ccc(F)cc2)c1	u	n	n	x	x	x
CC(=O)Nc1ccc(C)cc1NC(C)=O	n	n	n	n	n	n
O=C(CNC(=O)c1ccccc1)OCC(=O)N1N=C(c2ccc(Cl)cc2)CC1c1ccco1 (centres undefined)	n	n	n	n	n	n
Cn1cc(C(=O)N/N=C/c2ccc(Br)c([N+](=O)[O-])c2)c2ccccc21	u	u	n	n	n	n
Cc1ccc(SCc2cc(=O)[nH]c(N3CCN(Cc4ccccc4)CC3)n2)cc1	n	n	n	n	n	n
COc1cc2c(c(OC)c1OC)-c1ccc(NC(=O)c3ccccc3)c(=O)cc1[C@@H](NC(C)=O)CC2	n	-88	n	n	n	n
